The values that follow come from PubChem BioAssay (NCI).

Each structure is given as a SMILES string. About 83,000 compounds went through this panel and 20% of them were active in at least one assay; those are over-represented in the sample as a whole.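 Values shown are percent growth following 48 h exposure of cells in 96-well plates to a single concentration of compound; below 10 was considered active.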 Active and inactive are the calls of the source.

The assay has as its system HL-60(TB) leukemia. In words: NCI-60 one-dose screen, 48 h (100 = growth as untreated, 0 = no growth, -100 = all killed). The settings on record: 10 µM unless noted.
Take `COc1ccc(C(=O)/C=C/c2cc3ccccc3[nH]c2=O)cc1`: the growth is 33.7% (inactive).
In the case of `Cc1sc2nc(NCCc3c[nH]c4ccc(Cl)cc34)[nH]c(=O)c2c1C`, the growth is 7.05% (active).
In the case of `CN1CCN(C(=O)c2ccc(NC(=O)Nc3ccc(-c4nc(N5CCOCC5)c5cccn5n4)cc3)cc2)CC1` it was 7.69% (active); in that of `CCn1cnc(C[C@H](NC(=O)[C@@H](NC(=O)Nc2cc(C(F)(F)F)cc(C(F)(F)F)c2)C(C)(C)C)C(=O)OC)c1`, -71.5% [100 µM] (active).
With `CCOC(=O)c1cnc2ccccc2c1Cl`, the growth was 122% (inactive).
In the case of `CCCCn1c(C)nc2ccc(Nc3nc(N4CCN(C)CC4)nc4nc[nH]c34)cc21` it was 99.8% (inactive); in that of `COc1cc(-c2c3c(c(Br)n2Cc2ccccc2)-c2nc(N)sc2CC3)cc(OC)c1OC`, 68.4% (inactive); in that of `O=C1/C(=C2/C=Nc3ccccc32)N(O)c2ccccc21`, 8.87% (active).
In the case of `CSc1nc(N)c(N)c(N)n1`, the growth is 77.8% (inactive).
To `O=C1C=CC2(NN=C(c3ccccc3)N2c2cccc(Cl)c2)c2cccc(O)c21` (configuration not stated) belongs 21.8% (inactive); to `COc1ccc([N+](=O)[O-])c(C(=O)O)c1`, 111% (inactive); to `c1ccc(CNCCN(CCNCc2ccccn2)Cc2ccc3ccccc3c2)nc1`, -34.5% (active).
In the case of `O=C(/C=C/c1ccc(F)cc1)c1ccc(Nc2nc(NCCO)nc(Nc3ccc(Cl)cc3)n2)cc1` it was 98.6% (inactive); in that of `CC1(O)CC(c2nc(-c3ccc4ccc(-c5ccccc5)nc4c3)c3c(N)nccn23)C1` (configuration not stated), 17.5% (inactive).
`N#CC1=C(N)Oc2c(sc3c(Br)cccc23)C1c1ccc(F)cc1` (configuration not stated): the growth was -25.6% (active).
In the case of `CNC(=O)c1c(NC(=O)c2ccc(C(F)(F)F)cc2)sc2c1CCC(=O)C2` it was -16.5% (active); in that of `CN(C)C(=S)Sc1ccc([N+](=O)[O-])cc1[N+](=O)[O-]`, -5.16% (active).
To `CN(C)c1ncnc2c1nnn2C1OC(CO)C(O)C1O` (configuration not stated) belongs 4.4% (active).
As for `Clc1nc(Cl)c2ncn(C/C=C/Cn3cnc4c(Cl)nc(Cl)nc43)c2n1`, the growth was -2.68% (active).
In the case of `COc1ccc(/C=C/C(=O)c2ccc(Nc3ccnc4cc(Cl)ccc34)cc2)cc1` it was 17.5% (inactive); in that of `COc1ccc(Cl)cc1NC(=O)c1cc2c([nH]1)-c1nc(NC(=O)C(C)(C)C)sc1CC2`, 60.9% (inactive); in that of `CC[N+](CC)=c1cc2oc3cc(N(C)C)ccc3nc-2cc1C`, -8.38% (active).
In the case of `C=C1C(=O)O[C@H]2[C@H]1CC/C(COC(=O)CCC(=O)OC/C1=C/CC[C@@]3(C)O[C@H]3[C@H]3OC(=O)C(=C)[C@@H]3CC1)=C\CC[C@@]1(C)O[C@@H]21`, the growth was -41.9% (active).
In the case of `COc1ccc(COC=O)cc1` it was 103% (inactive); in that of `O=C1NC(=S)NC(=O)C1=Cc1cccc(C=C2C(=O)NC(=S)NC2=O)c1`, 101% (inactive).
To `COc1ccc(C(=O)c2cc(C)c(OC)c(C)c2)c(OC)c1O` belongs -25.8% (active); to `CN(C)CCn1cc(-c2ccc3c(Nc4ccc(CC(=O)Nc5cccc(F)c5)cc4)ncnc3c2)cn1`, -55.3% [30 µM] (active).
